Experimental data taken from ChEMBL document CHEMBL1961873, “Compounds: GSK PKIS; Assays: Nanosyn kinase panel” (2012).

Experiments:
[1] = molecular target: Mitogen-activated protein kinase kinase kinase kinase 4 (Homo sapiens) (UniProt O95819); settings: at 1 µM;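 note: reported figure is an averaged inhibition value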
[2] = molecular target: Dual specificity mitogen-activated protein kinase kinase 1 (Homo sapiens) (UniProt Q02750); settings: at 0.1 µM
[3] = molecular target: Dual specificity mitogen-activated protein kinase kinase 1 (Homo sapiens) (UniProt Q02750); settings: at 1 µM
[4] = molecular target: Misshapen-like kinase 1 (Homo sapiens) (UniProt Q8N4C8); settings: at 0.1 µM
[5] = molecular target: Misshapen-like kinase 1 (Homo sapiens) (UniProt Q8N4C8); settings: at 1 µM
[6] = molecular target: T1, Serine/threonine-protein kinase 4 (Homo sapiens) (UniProt Q13043); settings: at 0.1 µM
T1 sequence (whole entry): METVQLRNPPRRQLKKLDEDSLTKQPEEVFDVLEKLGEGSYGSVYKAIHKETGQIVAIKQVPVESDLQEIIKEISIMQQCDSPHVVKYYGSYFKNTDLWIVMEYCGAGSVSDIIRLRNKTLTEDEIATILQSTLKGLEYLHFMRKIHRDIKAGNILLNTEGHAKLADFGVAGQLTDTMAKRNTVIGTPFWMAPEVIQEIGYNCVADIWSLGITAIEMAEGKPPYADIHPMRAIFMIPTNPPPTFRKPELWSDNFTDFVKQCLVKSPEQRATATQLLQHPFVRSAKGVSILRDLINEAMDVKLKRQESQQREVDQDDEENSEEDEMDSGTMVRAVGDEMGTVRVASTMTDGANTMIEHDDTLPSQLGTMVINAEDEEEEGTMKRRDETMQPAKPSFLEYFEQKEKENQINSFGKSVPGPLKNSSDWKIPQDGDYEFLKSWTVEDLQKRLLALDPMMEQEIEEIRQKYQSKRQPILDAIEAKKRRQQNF

[7] = molecular target: T1, Serine/threonine-protein kinase 4 (Homo sapiens); settings: at 1 µM
[8] = molecular target: T2, Serine/threonine-protein kinase 3 (Homo sapiens) (UniProt Q13188); settings: at 0.1 µM
T2 sequence (whole entry): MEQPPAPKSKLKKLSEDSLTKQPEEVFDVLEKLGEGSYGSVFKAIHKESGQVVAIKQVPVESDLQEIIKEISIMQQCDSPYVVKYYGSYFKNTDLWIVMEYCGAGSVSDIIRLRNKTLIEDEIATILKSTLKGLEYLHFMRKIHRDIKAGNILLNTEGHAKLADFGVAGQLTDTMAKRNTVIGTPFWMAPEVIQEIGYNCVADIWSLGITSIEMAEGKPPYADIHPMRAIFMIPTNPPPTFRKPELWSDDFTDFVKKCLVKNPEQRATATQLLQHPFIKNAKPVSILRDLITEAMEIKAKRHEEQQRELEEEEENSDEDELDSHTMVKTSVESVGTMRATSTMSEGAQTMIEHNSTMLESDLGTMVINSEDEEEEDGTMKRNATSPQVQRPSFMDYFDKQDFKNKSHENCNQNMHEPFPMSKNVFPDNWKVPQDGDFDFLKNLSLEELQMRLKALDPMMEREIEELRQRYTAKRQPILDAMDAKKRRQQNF

[9] = molecular target: T2, Serine/threonine-protein kinase 3 (Homo sapiens); settings: at 1 µM
[10] = molecular target: Serine/threonine-protein kinase 26 (Homo sapiens) (UniProt Q9P289); settings: at 0.1 µM
[11] = molecular target: Serine/threonine-protein kinase 26 (Homo sapiens) (UniProt Q9P289); settings: at 1 µM
[12] = molecular target: Serine/threonine-protein kinase PAK 1 (Homo sapiens) (UniProt Q13153); settings: at 0.1 µM
[13] = molecular target: Serine/threonine-protein kinase PAK 1 (Homo sapiens) (UniProt Q13153); settings: at 1 µM
[14] = molecular target: Serine/threonine-protein kinase PAK 2 (Homo sapiens) (UniProt Q13177); settings: at 0.1 µM
[15] = molecular target: Serine/threonine-protein kinase PAK 2 (Homo sapiens) (UniProt Q13177); settings: at 1 µM
[16] = molecular target: Serine/threonine-protein kinase PAK 3 (Homo sapiens) (UniProt O75914); settings: at 0.1 µM
[17] = molecular target: Serine/threonine-protein kinase PAK 3 (Homo sapiens) (UniProt O75914); settings: at 1 µM
[18] = molecular target: Serine/threonine-protein kinase PAK 5 (Homo sapiens) (UniProt Q9P286); settings: at 1 µM
[19] = molecular target: Serine/threonine-protein kinase PAK 6 (Homo sapiens) (UniProt Q9NQU5); settings: at 0.1 µM;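 note: mean PAK6 inhibition reported from the GSK PKIS screen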
[20] = molecular target: Serine/threonine-protein kinase PAK 5 (Homo sapiens) (UniProt Q9P286); settings: at 0.1 µM

Chain of Serine/threonine-protein kinase PAK 2 (Homo sapiens) (Q13177 whole entry): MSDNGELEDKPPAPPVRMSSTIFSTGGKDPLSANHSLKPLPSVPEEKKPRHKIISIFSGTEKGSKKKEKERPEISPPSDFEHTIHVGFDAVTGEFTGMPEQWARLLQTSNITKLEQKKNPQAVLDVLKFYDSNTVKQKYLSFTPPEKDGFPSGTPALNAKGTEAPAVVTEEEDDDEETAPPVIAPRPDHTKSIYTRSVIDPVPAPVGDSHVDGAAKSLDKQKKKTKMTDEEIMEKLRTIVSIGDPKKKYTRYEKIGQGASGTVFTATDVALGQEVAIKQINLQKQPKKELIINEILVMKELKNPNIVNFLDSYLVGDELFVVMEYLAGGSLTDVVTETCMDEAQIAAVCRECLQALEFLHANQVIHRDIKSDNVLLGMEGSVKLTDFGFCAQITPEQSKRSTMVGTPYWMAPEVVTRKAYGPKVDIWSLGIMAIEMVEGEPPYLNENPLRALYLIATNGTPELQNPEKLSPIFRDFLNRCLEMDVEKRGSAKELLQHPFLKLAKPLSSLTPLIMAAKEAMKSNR
Chain of Serine/threonine-protein kinase 26 (Homo sapiens) (Q9P289 2-416 limits assumed): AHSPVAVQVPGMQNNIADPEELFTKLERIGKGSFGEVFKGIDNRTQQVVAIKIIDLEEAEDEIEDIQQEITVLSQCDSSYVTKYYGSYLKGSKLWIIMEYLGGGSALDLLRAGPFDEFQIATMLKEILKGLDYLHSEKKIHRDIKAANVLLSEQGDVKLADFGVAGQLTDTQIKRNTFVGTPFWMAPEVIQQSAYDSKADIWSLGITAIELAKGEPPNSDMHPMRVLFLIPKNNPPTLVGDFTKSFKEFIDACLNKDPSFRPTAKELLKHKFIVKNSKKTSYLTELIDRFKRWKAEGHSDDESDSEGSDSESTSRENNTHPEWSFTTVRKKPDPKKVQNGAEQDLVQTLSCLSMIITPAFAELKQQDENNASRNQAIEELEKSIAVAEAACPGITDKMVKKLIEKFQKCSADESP
Chain of Serine/threonine-protein kinase PAK 6 (Homo sapiens) (Q9NQU5 whole entry, looked up): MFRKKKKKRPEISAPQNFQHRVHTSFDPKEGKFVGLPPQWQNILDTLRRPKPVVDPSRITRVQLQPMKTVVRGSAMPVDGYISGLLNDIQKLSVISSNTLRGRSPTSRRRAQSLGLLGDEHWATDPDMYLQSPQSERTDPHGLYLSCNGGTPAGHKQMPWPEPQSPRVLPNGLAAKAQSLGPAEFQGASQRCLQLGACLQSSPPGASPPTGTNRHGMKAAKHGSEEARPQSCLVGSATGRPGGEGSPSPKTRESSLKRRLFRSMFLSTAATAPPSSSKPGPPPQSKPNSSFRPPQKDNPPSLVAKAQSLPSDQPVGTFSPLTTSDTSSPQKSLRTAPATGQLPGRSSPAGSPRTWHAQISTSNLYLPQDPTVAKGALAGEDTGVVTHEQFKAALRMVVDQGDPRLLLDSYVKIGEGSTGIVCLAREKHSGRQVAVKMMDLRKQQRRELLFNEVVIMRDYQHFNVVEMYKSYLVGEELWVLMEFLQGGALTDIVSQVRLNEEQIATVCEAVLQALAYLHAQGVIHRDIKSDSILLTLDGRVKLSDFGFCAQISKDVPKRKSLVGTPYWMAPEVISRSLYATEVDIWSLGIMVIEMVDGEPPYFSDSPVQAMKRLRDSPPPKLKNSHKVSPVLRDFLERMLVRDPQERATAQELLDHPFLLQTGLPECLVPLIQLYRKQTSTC
Chain of Serine/threonine-protein kinase PAK 3 (Homo sapiens) (O75914 whole entry, looked up): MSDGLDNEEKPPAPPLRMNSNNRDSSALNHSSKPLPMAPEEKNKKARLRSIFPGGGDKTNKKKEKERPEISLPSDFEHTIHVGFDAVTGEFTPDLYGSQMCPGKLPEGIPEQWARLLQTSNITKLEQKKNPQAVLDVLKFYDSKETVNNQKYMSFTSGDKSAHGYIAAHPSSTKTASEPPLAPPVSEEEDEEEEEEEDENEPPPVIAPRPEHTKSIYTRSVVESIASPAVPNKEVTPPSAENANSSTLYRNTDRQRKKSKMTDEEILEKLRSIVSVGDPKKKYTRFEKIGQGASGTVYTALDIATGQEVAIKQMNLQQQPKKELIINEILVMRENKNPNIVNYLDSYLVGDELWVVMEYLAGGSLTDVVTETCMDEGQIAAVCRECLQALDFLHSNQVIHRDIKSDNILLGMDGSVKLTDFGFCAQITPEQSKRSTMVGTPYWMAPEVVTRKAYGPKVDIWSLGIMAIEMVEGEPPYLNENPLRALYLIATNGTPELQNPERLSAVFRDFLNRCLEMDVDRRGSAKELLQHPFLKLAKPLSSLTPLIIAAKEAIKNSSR
Chain of Serine/threonine-protein kinase PAK 5 (Homo sapiens) (Q9P286 whole entry, looked up): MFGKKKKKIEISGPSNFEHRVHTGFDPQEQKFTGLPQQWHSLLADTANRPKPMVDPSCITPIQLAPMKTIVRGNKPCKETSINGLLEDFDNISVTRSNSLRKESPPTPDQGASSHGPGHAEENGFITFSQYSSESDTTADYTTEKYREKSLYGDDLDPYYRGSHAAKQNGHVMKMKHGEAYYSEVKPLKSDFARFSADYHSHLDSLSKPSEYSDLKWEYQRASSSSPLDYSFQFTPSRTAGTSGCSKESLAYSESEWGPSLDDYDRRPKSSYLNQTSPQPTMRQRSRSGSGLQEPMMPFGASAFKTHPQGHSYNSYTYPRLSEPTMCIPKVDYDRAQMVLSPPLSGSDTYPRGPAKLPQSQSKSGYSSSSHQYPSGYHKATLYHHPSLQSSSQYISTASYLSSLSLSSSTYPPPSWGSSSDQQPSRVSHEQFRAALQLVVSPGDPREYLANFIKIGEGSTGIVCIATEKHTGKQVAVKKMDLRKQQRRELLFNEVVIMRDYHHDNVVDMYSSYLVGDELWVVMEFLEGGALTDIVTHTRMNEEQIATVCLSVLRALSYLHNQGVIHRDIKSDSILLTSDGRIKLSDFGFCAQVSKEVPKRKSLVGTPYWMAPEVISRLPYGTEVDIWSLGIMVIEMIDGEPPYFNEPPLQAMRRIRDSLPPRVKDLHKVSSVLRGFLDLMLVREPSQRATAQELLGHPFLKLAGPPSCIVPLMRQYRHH
Chain of Serine/threonine-protein kinase PAK 1 (Homo sapiens) (Q13153 whole entry): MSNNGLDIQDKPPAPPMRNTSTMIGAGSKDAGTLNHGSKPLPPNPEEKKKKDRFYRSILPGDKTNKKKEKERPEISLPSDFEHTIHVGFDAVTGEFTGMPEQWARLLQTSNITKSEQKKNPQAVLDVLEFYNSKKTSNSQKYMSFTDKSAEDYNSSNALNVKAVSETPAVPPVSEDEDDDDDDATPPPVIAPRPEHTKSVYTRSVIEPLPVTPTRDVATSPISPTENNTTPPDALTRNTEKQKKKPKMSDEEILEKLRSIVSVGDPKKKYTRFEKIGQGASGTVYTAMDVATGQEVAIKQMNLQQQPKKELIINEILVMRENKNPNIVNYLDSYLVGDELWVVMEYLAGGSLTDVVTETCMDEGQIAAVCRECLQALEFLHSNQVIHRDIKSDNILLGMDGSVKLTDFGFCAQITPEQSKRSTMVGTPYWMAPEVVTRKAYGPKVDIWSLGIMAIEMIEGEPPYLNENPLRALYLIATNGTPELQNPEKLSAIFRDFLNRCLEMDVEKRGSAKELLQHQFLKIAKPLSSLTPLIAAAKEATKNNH
Chain of Dual specificity mitogen-activated protein kinase kinase 1 (Homo sapiens) (Q02750 whole entry): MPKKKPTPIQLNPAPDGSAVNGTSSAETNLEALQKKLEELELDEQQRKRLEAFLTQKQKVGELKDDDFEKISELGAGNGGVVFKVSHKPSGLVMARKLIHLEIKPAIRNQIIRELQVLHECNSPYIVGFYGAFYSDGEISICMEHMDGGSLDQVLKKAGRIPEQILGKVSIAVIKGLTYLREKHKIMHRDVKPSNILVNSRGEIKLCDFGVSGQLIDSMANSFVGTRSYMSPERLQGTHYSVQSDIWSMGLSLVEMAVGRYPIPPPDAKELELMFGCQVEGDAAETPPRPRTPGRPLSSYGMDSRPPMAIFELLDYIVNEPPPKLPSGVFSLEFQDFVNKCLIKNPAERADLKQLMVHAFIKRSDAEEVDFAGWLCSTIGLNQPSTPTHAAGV

Compound	inhibition [1]	inhibition [2]	inhibition [3]	inhibition [4]	inhibition [5]	inhibition [6]	inhibition [7]	inhibition [8]	inhibition [9]	inhibition [10]	inhibition [11]	inhibition [12]	inhibition [13]	inhibition [14]	inhibition [15]	inhibition [16]	inhibition [17]	inhibition [18]	inhibition [19]	inhibition [20]
Cc1nnc(-c2ccc(C)c(-c3ccc(C(=O)NCc4ccc(Cl)cc4)cc3)c2)o1	5.28%	6.35%	4.13%	5.42%	5.04%	3.28%	4.86%	4.12%	5.51%	-1.19%	0.59%	7.92%	6.11%	1.55%	1.24%	4.16%	4.01%	-2.54%	-4.24%	
O=C1Nc2ccccc2/C1=C/Nc1ccc(-n2cncn2)cc1	65.8%	6.13%	6.15%	15.3%	56.5%	14.9%	54.4%	9.7%	35.7%	-0.63%	5.15%	6.65%	8.31%	1.82%	2.17%	5.31%	5.49%	-2.52%	-0.09%	
O=C(Nc1n[nH]c2cc(-c3ccccc3)ccc12)C1CC1	74.2%	4.67%	3.62%	21.4%	64.5%	4.78%	6.38%	5.18%	6.35%	-2.61%	-4.03%	7.59%	7.76%	1.44%	2.41%	5.22%	6.01%	-0.04%	5.51%	0.11%
C#Cc1cccc(Nc2ncnc3ccc(OCCCCNCCS(C)(=O)=O)cc23)c1	19.6%	6.88%	4.96%	9.17%	17.6%	4.35%	7.8%	5.45%	7.49%	-2.14%	-0.45%	9.27%	7.48%	2.71%	1.48%	4.58%	5.67%	4.31%	-6.04%	2.62%
O=C(NCC1CC1)c1ccc(-c2cccc(C(=O)NC3CC3)c2)cc1	2.03%	3.01%	1.66%	2.89%	-1.8%	4.49%	5.3%	4.78%	3.31%	-2.14%	-6.13%	1.6%	3.71%	2.76%	1.58%	2.9%	2.97%	6.07%	-1.35%	9.42%
COc1cc(Nc2ncc(-c3ccccc3)o2)cc(OC)c1OC	26.4%	-0.87%	0.69%	0.26%	17.3%	-2.33%	0%	-4.02%	-1.87%	-0.19%	-4.83%	-0.3%	-0.52%	-1.31%	-0.61%	-1.91%	-0.07%	7.2%	-5.44%	-0.92%
O=C(Nc1n[nH]c2nc(-c3ccc(O)cc3)c(Br)cc12)C1CC1	75.2%	7.68%	8.1%	26.4%	67.7%	5.36%	10.2%	6.31%	10.6%	4.96%	35%	7.71%	8.21%	2.36%	3.87%		6.07%	8.52%	-0.4%	1.12%
CCc1cccc(CC)c1/C=C/c1cncc(C(=O)NC)c1	7.49%	2.63%	2.68%	3.66%	6.06%	5.37%	5.19%	5.6%	3.95%	-0.96%	-4.27%	6.83%	2.08%	2.1%	1.76%	2.61%	3.43%	-1.06%	-5.49%	8.04%
